Compound activity deposited in PubChem by Center for Chemical Genomics, University of Michigan.
The entries come from a sample that favours hits as a whole.
Dicer inh = human Dicer pre-microRNA cleavage inhibition | 47,000 tested, 6% active | cat-ELCCA pre-miR-21 Dicer processing, chemiluminescence; hits give high values | Q9UPY3 | z-score at 25 µM; in the data active = z-score above about 3, passing the limit was not always enough;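 also: plate controls were vehicle for no effect and no enzyme for full effect; higher signal means more uncleaved substrate so more Dicer inhibition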
* marks the source's active call; other numbers are inactive results.

Screening COc1ccc(OC)c(C2N=C(Nc3ccc(F)cc3)Nc3nc(C)cc(=O)n32)c1 (stereo not drawn) returned Dicer inh 0.76.
For COc1nc(-c2ccccc2)ccc1-c1noc(-c2ccc(C)cc2)n1 the results were Dicer inh 1.48.
Screening Cc1ccccc1NC(=S)NNC(=O)c1ccccc1Cl returned Dicer inh 0.06.
`CCCOC(=O)CSc1nnc(-c2ccc(N(C)C)cc2)o1` gave Dicer inh -1.4.
FC(F)(F)c1cccc(NNC(=S)Nc2ccccc2)c1 was read as Dicer inh -0.98.
`CC(C)(C)OC(=O)N1CCC(CNS(=O)(=O)c2cc(Cl)sc2Cl)CC1` gave Dicer inh 0.15.
Screening O=C1CSCC(=O)N1c1ccccn1 returned Dicer inh 7.84*.
CSc1ccc(-c2c(-c3cccs3)cc(-c3ccc(Cl)cc3)n2C)cc1 was read as Dicer inh 0.36.
`S=C(Nc1ccc2[nH]ccc2c1)Nc1ccccc1N1CCOCC1` gave Dicer inh 4.61*.
COc1ccc(C2=NN(C(=O)CCCC(=O)O)C(c3ccc(F)cc3)C2)cc1OC (stereo not drawn) was read as Dicer inh 3.78*.
CCOC(=O)c1c(NC(=O)CCC(=O)O)sc2c1CCCC2=O was read as Dicer inh 3.01*.
Screening CCOc1ccc(C2C(C(=O)OCCSCC)=C(C)NC3=C2C(=O)CCC3)cc1 (stereo not drawn) returned Dicer inh 0.51.
For Cc1ccc2ccc(C(Nc3cccc(Cl)c3)c3ccccn3)c(O)c2n1 (stereo not drawn) the results were Dicer inh -2.08.
Screening CCCCCCNC(=O)NC(Cc1ccccc1)C(=O)OCC (stereo not drawn) returned Dicer inh -0.79.
Screening CC1(C)CC(=O)C2=C(C1)Nc1ccccc1S2 returned Dicer inh 4.06*.
`COc1cccc(OC)c1-c1cc(C(=O)NC2(C(=O)O)C3CC4CC(C3)CC2C4)nn1-c1ccc(C(=O)N(C)CCCN(C)C)cc1C(C)C` (stereo not drawn) gave Dicer inh -0.35.
Screening O=C1CSC(=O)N1c1ccc(Cl)cc1 returned Dicer inh -0.02.
For CCCCCC(C)NC(=O)C1c2ccccc2Oc2ccccc21 (stereo not drawn) the results were Dicer inh -0.35.
For CCOc1ccc(C(=O)CC2(O)C(=O)N(CCc3ccccc3)c3ccc(Br)cc32)cc1 (stereo not drawn) the results were Dicer inh 1.76.
CCCCN1Cc2c(n(CC(=O)c3ccccc3)c3cc(-c4ccccc4)nn3c2=O)C1=O was read as Dicer inh 3.15*.
O=c1c(-c2nnnn2-c2ccccc2)c[nH]c2ccccc12 was read as Dicer inh 0.19.
`COc1ccc(-c2csc3nc(-c4ccccc4F)oc(=O)c23)cc1` gave Dicer inh 0.75.
Screening c1cc2c(cc1CNCCCN1CCOCC1)OCO2 returned Dicer inh 5.75*.
CC(O)(C#CCN1CCCCC1)c1ccccc1 (stereo not drawn) was read as Dicer inh -1.17.
Screening CCn1nc2n(c1=O)-c1cc(Cl)ccc1OC2 returned Dicer inh 1.41.
O=C1/C(=C\c2ccc(SC3CCCCC3)c([N+](=O)[O-])c2)SC(=S)N1c1ccccc1Cl was read as Dicer inh 2.11.
Screening CN(C)S(=O)(=O)N(CC(=O)Nc1ccc2c(c1)OCO2)c1ccccc1 returned Dicer inh -1.14.
For O=C(c1ccc(Cl)cc1)n1c(=O)oc2ccccc21 the results were Dicer inh 1.3.
Screening COC(=O)c1cc(Br)c(Br)s1 returned Dicer inh -0.46.
For Cc1ccc(C(=O)c2cc(O)c(O)c([N+](=O)[O-])c2)cc1 the results were Dicer inh 8.45*.
For C#CCOC(=O)CCCN1C(=O)c2cccc3cccc(c23)C1=O the results were Dicer inh -1.49.
For CCO/C=C1\C(=O)N(c2ccccc2)C(=O)c2cc(OC)ccc21 the results were Dicer inh 3.3*.
Screening COc1ccccc1Oc1ccc(NC(=O)c2cc3cc(Br)ccc3o2)cn1 returned Dicer inh 2.33.
Screening COc1ccc(C2C(C#N)=C3N=C(N)c4ccccc4N3C3=C2C(=O)CC(C)(C)C3)c(OC)c1 (stereo not drawn) returned Dicer inh 2.96.
COCCCNC(=S)NNC(=O)c1ccc(C(F)(F)F)cc1 was read as Dicer inh -4.64.
COc1ccccc1-c1c(C)nn2c(C)cc(C)nc12 was read as Dicer inh 1.89.
CSc1ccccc1NC(=O)c1nn2c(c1Cl)NC(c1ccco1)CC2C(F)(F)F (stereo not drawn) was read as Dicer inh 4.41*.
`COc1ccccc1Nc1nc(-c2sc(N)nc2C)cs1` gave Dicer inh -3.3.
CCCc1nccn1S(=O)(=O)c1cc(Br)c(C)cc1OC was read as Dicer inh -0.35.
`O=C1c2cccc3cccc(c23)C(=O)N1CC(=O)N1CCc2ccccc21` gave Dicer inh 3.77*.
CCOc1nc2ccccc2nc1OCC was read as Dicer inh 0.29.
Screening CCCCSc1nnc2c(n1)OC(CC)=Nc1ccccc1-2 returned Dicer inh -0.65.
For CC(=O)c1ccc(S(=O)(=O)NC(=O)NC2CCCCC2)cc1 the results were Dicer inh 2.44.
For O=S(=O)(CCN(Cc1cccs1)C(=S)Nc1cccc(F)c1)c1ccc(Cl)cc1 the results were Dicer inh -1.85.
